Assay [1] is described as follows: Primary qHTS for inhibitors of SARS-S pseudo-typed particle cell entry (AID 1479145; also: nearly all actives have a fitted effect of over 45% in size). (In general: In qHTS, concentration-response curves come from the screen itself.)
Assay [2] is described as follows: Primary qHTS for Huh7 cytotoxicity: counterscreen for inhibitors of MERS-S pseudotyped particle cell entry (AID 1479147).
Assay [3] in a line: Primary qHTS for inhibitors of MERS-S pseudo-typed particle cell entry (AID 1479149). Also: nearly all actives have a fitted effect of over 60% in size.
Assay [4] is described as follows: Primary qHTS for Vero E6 cytotoxicity: counterscreen for inhibitors of SARS-S pseudo-typed particle cell entry (AID 1479150).

The structures appear in SMILES notation. Results filed as inconclusive are left out. Calls of active or inactive are those of the source. Calls follow the shape of the full dose curve.
Potency is read from the fitted curve at half-maximal effect.

On to `O=C(CCCCCCCCC#CI)Oc1ccccc1`, for which the Potency entry in assay [1], in assay [2], in assay [3] and in assay [4] was “inactive” in each case.

Turning to `CCCCC1(COC(=O)CCC(=O)O)C(=O)N(c2ccccc2)N(c2ccccc2)C1=O`, the Potency entry in assay [1], in assay [2], in assay [3] and in assay [4] was “inactive” in each case.

For the compound `C[C@H]1COc2c(C3(N)CC3)c(F)cc3c(=O)c(C(=O)O)cn1c23`, the Potency result in assay [1], in assay [2], in assay [3] and in assay [4] was “inactive” in each case.

Turning to `NC(=O)C1(N2CCCCC2)CCN(CCCC(=O)c2ccc(F)cc2)CC1`, the Potency entry in assay [1], in assay [2], in assay [3] and in assay [4] was “inactive” in each case.

Consider `Oc1c(Cl)cc(Cl)c(Cl)c1Cc1c(O)c(Cl)cc(Cl)c1Cl`, for which the figures for the Potency in assay [1], in assay [3] and in assay [4] were 2820 nM (active), 3550 nM (active) and 5620 nM (active), respectively. The Potency entry in assay [2] is “inactive”.

Turning to `COC(=O)C1=C(C)NC(COC(N)=O)=C(C(=O)OC(C)C)C1c1cccc(Cl)c1Cl` (centres undefined), the Potency result in assay [1], in assay [2], in assay [3] and in assay [4] was “inactive” each time.

Turning to `O=C1c2cccc(O)c2C(=O)c2c(O)cccc21`, the Potency entry in assay [1], in assay [2], in assay [3] and in assay [4] was “inactive” throughout.

For the compound `C[C@]12CC[C@@H]3c4ccc(O)cc4CC[C@H]3[C@@H]1C[C@@H](O)[C@@H]2O`, the Potency result in assay [1], in assay [2], in assay [3] and in assay [4] was “inactive” in each case.

Take `Cc1[nH]c(C)c(Cl)c(=O)c1Cl`: the Potency result in assay [1], in assay [2], in assay [3] and in assay [4] was “inactive” in each case.

For `CCCOc1ccc(C(=O)OCCN(CC)CC)cc1N`, the Potency result in assay [1], in assay [2], in assay [3] and in assay [4] was “inactive” throughout.

Take `COc1cc(O)c(C(=O)c2ccccc2)cc1S(=O)(=O)O`: the Potency entry in assay [1], in assay [2], in assay [3] and in assay [4] was “inactive” in each case.

`Cc1c(F)cc2c(=O)c(C(=O)O)cn3c2c1CCC3C` (centres undefined): the Potency entry in assay [1], in assay [2], in assay [3] and in assay [4] was “inactive” throughout.

As to `C[C@@H](O)[C@H](N)C(=O)O`, the Potency result in assay [1], in assay [2], in assay [3] and in assay [4] was “inactive” each time.

Regarding `CC(C(=O)O)c1ccc(CC2CCCC2=O)cc1` (centres undefined), the Potency result in assay [1], in assay [2], in assay [3] and in assay [4] was “inactive” each time.

For `NC(=O)CCCCC1CCSS1` (centres undefined), the Potency entry in assay [1], in assay [2], in assay [3] and in assay [4] was “inactive” throughout.

Regarding `O=C1C(c2[nH]c3ccccc3c2O)=Nc2ccccc21`, the Potency entry in assay [1], in assay [2], in assay [3] and in assay [4] was “inactive” each time.

In the case of `C#C[C@]1(OC(C)=O)CC[C@H]2[C@@H]3CCC4=C/C(=N/O)CC[C@@H]4[C@H]3CC[C@@]21CC`, the Potency result in assay [1], in assay [2], in assay [3] and in assay [4] was “inactive” in each case.

Turning to `CC(C)(C)C(=O)OCOC(=O)[C@@H]1N2C(=O)[C@@H](NC(=O)[C@H](N)c3ccccc3)[C@H]2SC1(C)C`, the Potency entry in assay [1], in assay [2], in assay [3] and in assay [4] was “inactive” throughout.

Take `Cc1cccc(CN2CCN(C(c3ccccc3)c3ccc(Cl)cc3)CC2)c1` (centres undefined): the Potency result in assay [1], in assay [2], in assay [3] and in assay [4] was “inactive” in each case.

Consider `Cc1ccc2c(Cl)cc(Cl)c(O)c2n1`, for which the Potency result in assay [1], in assay [2], in assay [3] and in assay [4] was “inactive” in each case.

`Cc1nnc(C(=O)NC(C)(C)c2nc(C(=O)NCc3ccc(F)cc3)c(O)c(=O)n2C)o1`: the Potency entry in assay [1], in assay [2], in assay [3] and in assay [4] was “inactive” throughout.

Turning to `CC(=O)OCC(=O)[C@@]1(O)CC[C@H]2[C@@H]3CCC4=CC(=O)C=C[C@]4(C)[C@H]3[C@@H](O)C[C@@]21C`, the Potency result in assay [1], in assay [2], in assay [3] and in assay [4] was “inactive” throughout.

On to `O=C(O)CCC(=O)c1ccc(-c2ccccc2)cc1`, for which the Potency result in assay [1], in assay [2], in assay [3] and in assay [4] was “inactive” each time.

With `OC[C@@H](O)[C@H](O)[C@H](O)[C@@H](O)CO`, the Potency entry in assay [1], in assay [2], in assay [3] and in assay [4] was “inactive” throughout.

Consider `C[C@H](CCC(=O)O)[C@H]1CC[C@H]2[C@@H]3C(=O)C[C@@H]4CC(=O)CC[C@]4(C)[C@H]3CC(=O)[C@]12C`, for which the Potency entry in assay [1], in assay [2], in assay [3] and in assay [4] was “inactive” throughout.

As for `Cc1ccc(/C=N/n2c(-c3ccccc3)csc2=S)cc1`, the Potency entry in assay [1], in assay [2], in assay [3] and in assay [4] was “inactive” each time.

Consider `CCOC(=O)n1ccn(C)c1=S`, for which the Potency entry in assay [1], in assay [2], in assay [3] and in assay [4] was “inactive” in each case.

Turning to `CCCCC(=O)O[C@]1(C(=O)CO)[C@@H](C)C[C@H]2[C@@H]3CCC4=CC(=O)C=C[C@]4(C)[C@@]3(F)[C@@H](O)C[C@@]21C`, the Potency entry in assay [1], in assay [2], in assay [3] and in assay [4] was “inactive” in each case.

Regarding `Cc1[nH]c(=O)c(C#N)cc1-c1ccc2nccn2c1`, the Potency result in assay [1], in assay [2], in assay [3] and in assay [4] was “inactive” in each case.

As to `CC(C)=CCOc1ccc(/C=C/C(=O)c2ccc(OCC=C(C)C)cc2OCC(=O)O)cc1`, the Potency result in assay [1], in assay [2], in assay [3] and in assay [4] was “inactive” each time.

For the compound `CN(C)C(=S)SC(=S)N(C)C`, the Potency in assay [1] is 1410 nM (active); in assay [2], 3160 nM (active); in assay [3] it was 1000 nM (active); in assay [4], 2820 nM (active).

In the case of `COc1cccc(N(C)C(=S)Oc2ccc3c(c2)CCCC3)n1`, the Potency entry in assay [1], in assay [2], in assay [3] and in assay [4] was “inactive” each time.

For the compound `CC(O)COc1ccccc1` (centres undefined), the Potency entry in assay [1], in assay [2], in assay [3] and in assay [4] was “inactive” in each case.

`CCN(CC)C(=O)c1cccc(C)c1`: the Potency entry in assay [1], in assay [2], in assay [3] and in assay [4] was “inactive” each time.

On to `O=c1cc(CO)occ1O`, for which the Potency entry in assay [1], in assay [2], in assay [3] and in assay [4] was “inactive” in each case.

For `Nc1c(CC(=O)O)cccc1C(=O)c1ccc(Br)cc1`, the Potency entry in assay [1], in assay [2], in assay [3] and in assay [4] was “inactive” each time.

Values taken from PubChem BioAssay (NCATS).
